Cycloheximide cs: counter-screen for Shiga toxin inhibitors: cycloheximide protein synthesis inhibition; cell reporter, cycloheximide protein synthesis inhibition counterscreen; max response, %; 300,000 tested, 12% active; in the data active = max response mostly above about 13%, no sharp cut-off; inactive = mostly below about 14%; also: read at 38.3 µM for the half of the compounds with a filed dose; 0% is about no effect
Pf growth 48h: inhibits P. falciparum growth in the first generation, 48 h; 310,000 tested, 5.9% active; Potency, µM (doses to about 28.7 µM), without a hit: at the top dose activity change, negative = inhibition, actives largely listed as inhibitors; AID 504832; P. falciparum luciferase growth in erythrocytes, 48 h; also: potency is read from the fitted curve at half-maximal effect; % is scaled to controls: 0 for no effect and ±100 for the full control effect
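Firefly luciferase activity from engineered P. falciparum reports growth; inhibitors lower the luminescent signal. Cultures contained 2% hematocrit erythrocytes at 0.1% final parasitemia.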
HCV inh: inhibitors of hepatitis C virus infection; Huh7.5.1 HCVcc-Cre infection, luciferase reporter, 44 h; Potency, µM (series often up to 41.8 µM), without a hit: top-dose activity change, negative = inhibition, actives largely listed as inhibitors; 340,000 tested, 3.4% active; AID 651820; also: potency is read from the fitted curve at half-maximal effect; % is scaled to controls: 0 for no effect and ±100 for the full control effect
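Compounds are dispensed onto cells plated 4 h earlier at 1,000 per well, with HCVcc-Cre virus (about 0.5 moi) added next. Following 44 h of culture, luminescent signal is measured for 15 sec after 15 min with substrate at room temperature.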
Shiga inhibitor: Shiga toxin inhibition. Vero cells, Shiga toxin protein synthesis inhibition reporter. inhibition, % at 38.7 µM. 290,000 tested, 9.2% active; in the data active = inhibition mostly above about 28%, no sharp cut-off; inactive = mostly below about 43%; also: 0% is about no effect
AMA1 RON2 block: disrupts binding of P. falciparum AMA1 to RON2; AlphaScreen AMA1-biotinylated RON2 peptide binding; Potency, µM (series often up to 58.2 µM), for the others: at the top dose activity change, negative = inhibition, usual class: inhibitors; 360,000 tested, 0.2% active;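 also: potency is read from the fitted curve at half-maximal effect; 0% = vehicle wells and -100% = peptide control; nearly all actives have a fitted effect of over 45% in size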
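AMA1 (3D7) with his tag at 25 nM final met compounds first, then biotinylated RON2 peptide at 25 nM; detection used donor plus acceptor beads, 10 µg/mL apiece, read by AlphaScreen after 30 min at room temperature.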
Pf growth 96h: P. falciparum growth inhibition at 96 hours. 320,000 tested, 6.9% active. Potency, µM (doses to about 28.7 µM), inactives show at the highest dose activity change, negative = inhibition, actives largely listed as inhibitors. P. falciparum luciferase reporter growth, 96 h. AID 504834; also: potency is read from the fitted curve at half-maximal effect; % is scaled to controls: 0 for no effect and ±100 for the full control effect
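Two-generation exposure (96 h) targets delayed-death phenotype. Reporter parasites carrying integrated firefly luciferase, in red cells at 2% hematocrit and 0.05% parasitemia final, kept at 37 C, 5% CO2; luminescence loss indicates inhibition.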
Numbers without * were called inactive. Hits are enriched below; roughly 21% of the tested compounds scored in any of these assays. Unless noted, calls follow the shape of the dose curve; as a rule, active = well fitted curve in the direction sought with a large enough effect; inconclusive = small, poorly fitted or top-dose-only effect, or another doubt; inactive = no such curve, though single readings can be large; an effect the other way counts as inactive or inconclusive.

What do the screens show for `CC1(C(=O)Nc2ccc3c(c2)OCCO3)CN(S(C)(=O)=O)CC(=O)N1CCc1ccc(O)cc1` (centres undefined)?
AMA1 RON2 block: 3%

What do the screens show for `NCCCCCc1nnc(SCc2ccc(Cl)cc2Cl)o1`?
Cycloheximide cs: -3; Pf growth 48h: 0%; HCV inh: 1%; Shiga inhibitor: -10; AMA1 RON2 block: 23%; Pf growth 96h: -3%

How did O=c1c(-c2cccs2)nc2ccccc2n1C(c1ccccn1)c1nc2ccccc2[nH]1 (centres undefined) do in these assays?
AMA1 RON2 block: 54%

What do the screens show for `O=C(Nc1ccc(N2CCCCC2)cc1)c1ccc2ccccc2n1`?
Cycloheximide cs: 29*; Pf growth 48h: 345%; HCV inh: 10µM*; Shiga inhibitor: 78*; AMA1 RON2 block: inconclusive; Pf growth 96h: 123%

Results for O=C(c1cc(S(=O)(=O)N2CCOCC2)ccc1F)N1CCCc2ccccc21 ?
Cycloheximide cs: 22*; Pf growth 48h: inconclusive; HCV inh: 9%; Shiga inhibitor: 27; AMA1 RON2 block: -3%; Pf growth 96h: -16%

Results for CCOC(=O)C1(Cc2ccc(Cl)cc2)CCN(C(=O)CCc2ccncc2)CC1 ?
Cycloheximide cs: 1; Pf growth 48h: inconclusive; HCV inh: inconclusive; Shiga inhibitor: 17; AMA1 RON2 block: 13%; Pf growth 96h: inconclusive

How did Cc1cc(C)c(S(=O)(=O)Nc2ccc(C(N)=O)cc2)c(C)c1 do in these assays?
Cycloheximide cs: -4; Pf growth 48h: -3%; HCV inh: 21%; Shiga inhibitor: -2; AMA1 RON2 block: -4%; Pf growth 96h: -16%

How did O=C(CCSc1nc(-c2ccco2)cc(C(F)(F)F)n1)NCC1CCCO1 (centres undefined) do in these assays?
Cycloheximide cs: -2; Pf growth 48h: inconclusive; HCV inh: 10µM*; Shiga inhibitor: -4; AMA1 RON2 block: 4%; Pf growth 96h: inconclusive

How did COc1ccc2nc(NS(=O)(=O)c3ccc(NC(C)=O)cc3)sc2c1 do in these assays?
Cycloheximide cs: -4; Pf growth 48h: 6%; HCV inh: 0%; Shiga inhibitor: -16; AMA1 RON2 block: 3%; Pf growth 96h: 127%

Results for O=C(COC(=O)/C=C/c1ccc(OC(F)F)cc1)NC1CCCCCC1 ?
HCV inh: 3%; AMA1 RON2 block: -14%

How did CC(=O)OCC(NC(=O)C1CCCN1C(=O)OC(C)(C)C)C1OC(n2cc(F)c(=O)[nH]c2=O)C(OC(C)=O)C1OC(C)=O (centres undefined) do in these assays?
Cycloheximide cs: -4; Shiga inhibitor: 19

How did O=C(NNC(=O)c1ccccc1O)c1ccc(Br)cc1 do in these assays?
Cycloheximide cs: 44*; Pf growth 48h: -11%; HCV inh: inconclusive; AMA1 RON2 block: 29%; Pf growth 96h: -5%

How did O=C(COC(=O)c1ccccc1C(=O)c1ccc(Cl)cc1)NC(c1ccccc1)c1ccccc1 do in these assays?
Cycloheximide cs: 2; Pf growth 48h: inconclusive; HCV inh: 1%; Shiga inhibitor: -8; AMA1 RON2 block: 10%; Pf growth 96h: inconclusive

Results for O=C(c1ccccc1)n1ccc2ccccc21 ?
Cycloheximide cs: 31*; Pf growth 48h: 28%; HCV inh: 0%; Shiga inhibitor: 137*; AMA1 RON2 block: 47%; Pf growth 96h: -8%

What do the screens show for `COC(=O)c1cccc(NC(=O)CSc2nc3cccnc3n2C)c1`?
Cycloheximide cs: -2; Pf growth 48h: inconclusive; HCV inh: 14µM*; Shiga inhibitor: -12; AMA1 RON2 block: 16%

How did COc1cc2c(cc1OC)CN(C1CCC(C)CC1)CC2 (centres undefined) do in these assays?
Cycloheximide cs: -1; Pf growth 48h: inconclusive; HCV inh: 7%; Shiga inhibitor: -5; AMA1 RON2 block: 8%; Pf growth 96h: inconclusive

Results for Cc1ccc(C(=O)Nc2ncccc2O)cc1S(=O)(=O)N1CCCCC1 ?
Pf growth 48h: inconclusive; HCV inh: 2%; AMA1 RON2 block: 36%; Pf growth 96h: inconclusive

How did CCOC(=O)c1c(-c2ncc(C(F)(F)F)cc2Cl)noc1C do in these assays?
Cycloheximide cs: 1; Pf growth 48h: 2%; HCV inh: -1%; Shiga inhibitor: -12; AMA1 RON2 block: 10%; Pf growth 96h: 29%

What do the screens show for `CCC(CC)Nc1ccc(C(CC(N)=O)NC(=O)Cc2cccc3ccccc23)cc1[N+](=O)[O-]` (centres undefined)?
Cycloheximide cs: 1; Pf growth 48h: 40%; HCV inh: 6%; Shiga inhibitor: -4; AMA1 RON2 block: -2%; Pf growth 96h: inconclusive

Results for CC(C)[C@H](NS(=O)(=O)c1ccccc1)C(=O)Nc1nccs1 ?
HCV inh: 8%; AMA1 RON2 block: 26%

What do the screens show for `O=C(c1cccc2ccccc12)C1CCCN(C(=O)CCN2CCCO2)C1` (centres undefined)?
Cycloheximide cs: 9; Pf growth 48h: 0%; HCV inh: -15%; Shiga inhibitor: 13; AMA1 RON2 block: 1%; Pf growth 96h: inconclusive

What do the screens show for `COc1ccc([N+](=O)[O-])cc1C(=O)Nc1ccc(Cc2ccncc2)cc1`?
Cycloheximide cs: 13*; Pf growth 48h: -16%; HCV inh: 0%; Shiga inhibitor: 30; AMA1 RON2 block: -2%; Pf growth 96h: 44%

Results for CN(c1ccccc1)c1nc(N2CCCC2)nc(-n2ccnc2)n1 ?
Cycloheximide cs: -3; Pf growth 48h: 5.2µM*; HCV inh: inconclusive; Shiga inhibitor: -23; AMA1 RON2 block: -18%; Pf growth 96h: inconclusive

What do the screens show for `COc1ccc(OCC(O)CN(C2CCCCC2)C2CCCCC2)cc1` (centres undefined)?
Cycloheximide cs: 1; Pf growth 48h: inconclusive; HCV inh: -5%; Shiga inhibitor: -2; AMA1 RON2 block: -11%; Pf growth 96h: 5.9µM*

What do the screens show for `CC1(C)Cc2c(cnn2-c2ccc(F)cc2)C(NC(=O)CCn2cncn2)C1` (centres undefined)?
Cycloheximide cs: 25*; Pf growth 48h: -2%; Shiga inhibitor: 16; AMA1 RON2 block: 17%; Pf growth 96h: inconclusive

What do the screens show for `CCOC(=O)c1sc(NC(=O)CSc2nc3c(cc2C#N)CCCCC3)c(C#N)c1C`?
Cycloheximide cs: 12; Pf growth 48h: inconclusive; HCV inh: 6%; Shiga inhibitor: 10; AMA1 RON2 block: -13%; Pf growth 96h: 1%

From PubChem
